Measured values taken from the supplement of paper PMC9694430.

Assays:
Test in all cases: thermal shift delta Tm vs DMSO control; higher = stronger stabilization (binding)
Details in all cases: 12.5 µM; protein concentration 2 µM
[1] = tested on: LOC_OS01G01410-cb001
How it was run: (§1)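 Thermal shift values come from differential scanning fluorimetry on purified rice kinase domains made in E. coli, with melting temperatures obtained from Boltzmann fits. Samples of 19.5 μl held 2 μM kinase, 100 mM potassium phosphate pH 7.5, 150 mM NaCl, 10% glycerol, 5 × SYPRO Orange and compound in DMSO, and were heated from 25°C to 95°C at 0.05°C/s. Each shift is a triplicate mean relative to the DMSO-only protein sample.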

[2] = tested on: LOC_OS01G02750-cb003
How it was run: as §1

[3] = tested on: LOC_OS01G10900-cb004
How it was run: as §1

[4] = tested on: LOC_OS01G13800-cb001
How it was run: as §1

[5] = tested on: LOC_OS01G14860-cb001
How it was run: as §1

[6] = tested on: LOC_OS01G21960-cb002
How it was run: as §1

[7] = tested on: LOC_OS01G39600-cb002
How it was run: as §1

[8] = tested on: LOC_OS01G48390-cb002
How it was run: as §1

[9] = tested on: LOC_OS01G51400-cb002
How it was run: as §1

[10] = tested on: T1, LOC_OS01G52050-cb004
T1 sequence (whole entry): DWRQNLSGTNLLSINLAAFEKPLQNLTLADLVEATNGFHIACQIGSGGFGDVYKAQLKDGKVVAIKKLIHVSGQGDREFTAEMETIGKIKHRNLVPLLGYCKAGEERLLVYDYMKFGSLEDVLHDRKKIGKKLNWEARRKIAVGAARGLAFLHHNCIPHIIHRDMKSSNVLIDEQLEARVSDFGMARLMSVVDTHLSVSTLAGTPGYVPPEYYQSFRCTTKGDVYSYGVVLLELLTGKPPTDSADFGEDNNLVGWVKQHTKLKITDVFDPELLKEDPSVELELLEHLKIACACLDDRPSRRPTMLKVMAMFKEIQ
How it was run: as §1

[11] = tested on: LOC_OS01G57100-cb003
How it was run: as §1

[12] = tested on: LOC_OS01G60330-cb001
How it was run: as §1

[13] = tested on: LOC_OS01G60700-cb002
How it was run: as §1

[14] = tested on: LOC_OS01G63280-cb003
How it was run: as §1

[15] = tested on: LOC_OS01G67340-cb003
How it was run: as §1

[16] = tested on: LOC_OS01G70970-cb002
How it was run: as §1

[17] = tested on: LOC_OS02G07810-cb001
How it was run: as §1

[18] = tested on: LOC_OS02G08530-cb003
How it was run: as §1

[19] = tested on: LOC_OS02G14120-cb001
How it was run: as §1

[20] = tested on: LOC_OS02G17970-cb001
How it was run: as §1
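Note: purified Escherichia coli-expressed rice kinase domain construct.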

| SMILES | thermal shift delta Tm [1] [°C] | thermal shift delta Tm [2] [°C] | thermal shift delta Tm [3] [°C] | thermal shift delta Tm [4] [°C] | thermal shift delta Tm [5] [°C] | thermal shift delta Tm [6] [°C] | thermal shift delta Tm [7] [°C] | thermal shift delta Tm [8] [°C] | thermal shift delta Tm [9] [°C] | thermal shift delta Tm [10] [°C] | thermal shift delta Tm [11] [°C] | thermal shift delta Tm [12] [°C] | thermal shift delta Tm [13] [°C] | thermal shift delta Tm [14] [°C] | thermal shift delta Tm [15] [°C] | thermal shift delta Tm [16] [°C] | thermal shift delta Tm [17] [°C] | thermal shift delta Tm [18] [°C] | thermal shift delta Tm [19] [°C] | thermal shift delta Tm [20] [°C] |
| --- | --- | --- | --- | --- | --- | --- | --- | --- | --- | --- | --- | --- | --- | --- | --- | --- | --- | --- | --- | --- |
| Oc1cccc(-c2nc(N3CCOCC3)c3oc4ncccc4c3n2)c1 | 0.96 | 0.09 | 0.03 | 0.75 | 0.17 | 0.64 | 0.74 | 0.11 | 0.21 | 0.11 | 1.36 | 1.6 | 1.37 | 0.94 | 0.14 | 0.33 | 0.91 | 0.91 | 0.49 | 0.74 |
| CNC(=O)c1ccc(Nc2ncc(C(F)(F)F)c(NCc3nccnc3N(C)S(C)(=O)=O)n2)cc1 | 1.64 | 3.47 | 1.96 | -0.3 | 7.22 | 2.6 | 5.05 | 3.16 | 0.96 | 6.78 | 0.61 | 2.42 | 1.41 | 0.96 | 1.45 | 7.62 | 0.24 | 2.72 | 6.02 | 0.65 |
| COc1cccc2cc(-c3nc([C@H]4CC[C@H](C(=O)O)CC4)n4ncnc(N)c34)[nH]c12 | 0.94 | 0.05 | 0.36 | -0.29 | 0.44 | 0.7 | 0.94 | 0.31 | 0.16 | 0.07 | 2.68 | 0.91 | 0.9 | 1.4 | 1.05 | 0.4 | 1.58 | 1.17 | 0.19 | 0.71 |
| COc1nccnc1NS(=O)(=O)c1ccc(NC(=O)/C=C/c2ccc([N+](=O)[O-])s2)cc1 [Necrosulfonamide] | 1.29 | 0.21 | 2.42 | 1.27 | 0.78 | 0.24 | -1.55 | 0.84 | -0.04 | 0.81 | -1.39 | 1.46 | 1.17 | 0.16 | 0.36 | -0.61 | 1.4 | 0.83 | -0.66 | 2.48 |
| COc1ccc(COc2cc3oc(=O)c4cc(C(C)O)ccc4c3cc2OC)cc1 (stereo not given) [Palomid 529 (P529)] | 0.67 | 0.16 | 1.07 | 0.03 | 0.14 | 0.64 | -0.21 | 0.4 | 0 | 0.04 | 2.39 | 1.07 | 1.23 | 0.19 | 0.25 | 0.51 | 0.98 | 1.87 | 1.04 | 0.5 |
| CNC(=O)c1cc(Oc2ccc(NC(=O)Nc3ccc(Cl)c(C(F)(F)F)c3)c(F)c2)ccn1 [Regorafenib (BAY 73-4506)] | 2.09 | 0.82 | 0.16 | 0.79 | 2.04 | 0.87 | 0.21 | 0.48 | 0.2 | 0.67 | 0.31 | 0.62 | 0.77 | 1.71 | -0.62 | 0.36 | 0.73 | 0.93 | -0.11 | 0.55 |
